Measurements reported in the supplement of paper PMC10849652.
Targets with a hit are over-represented here; the source holds about 7,900 in all. About 0.6% of all pairs of compound and target were hits. Values without a mark were called inactive.

compound: c1cn2cc(-c3ccc4cn[nH]c4c3)nc(Nc3ccc(N4CCOCC4)cc3)c2n1 [entospletinib]; assay: log2 fold change, soluble protein after heating vs DMSO (PISA); higher = thermal stabilisation; K562 cells, 10 uM, 30 min; active = over 0.2 and 3.5 SD of the protein, either way, in both replicates (recomputed)
Procedure, shortened: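 Quantification of soluble protein used TMTpro 16plex LC-MS/MS, with channel sums equalised. Samples were the supernatant after 21,000xg for 90 min of pooled aliquots from K562 cells (2×10^6 cells/mL) treated with 10 μM compound for 30 min, heated for 3 min over 48°C-58°C, and extracted in PBS with 0.5% NP-40 at 4°C. Values, from duplicates, describe thermal stability against control samples on a log2 fold-change scale.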

Sequence of UniProt Q96EK5 (Q96EK5 whole entry, looked up): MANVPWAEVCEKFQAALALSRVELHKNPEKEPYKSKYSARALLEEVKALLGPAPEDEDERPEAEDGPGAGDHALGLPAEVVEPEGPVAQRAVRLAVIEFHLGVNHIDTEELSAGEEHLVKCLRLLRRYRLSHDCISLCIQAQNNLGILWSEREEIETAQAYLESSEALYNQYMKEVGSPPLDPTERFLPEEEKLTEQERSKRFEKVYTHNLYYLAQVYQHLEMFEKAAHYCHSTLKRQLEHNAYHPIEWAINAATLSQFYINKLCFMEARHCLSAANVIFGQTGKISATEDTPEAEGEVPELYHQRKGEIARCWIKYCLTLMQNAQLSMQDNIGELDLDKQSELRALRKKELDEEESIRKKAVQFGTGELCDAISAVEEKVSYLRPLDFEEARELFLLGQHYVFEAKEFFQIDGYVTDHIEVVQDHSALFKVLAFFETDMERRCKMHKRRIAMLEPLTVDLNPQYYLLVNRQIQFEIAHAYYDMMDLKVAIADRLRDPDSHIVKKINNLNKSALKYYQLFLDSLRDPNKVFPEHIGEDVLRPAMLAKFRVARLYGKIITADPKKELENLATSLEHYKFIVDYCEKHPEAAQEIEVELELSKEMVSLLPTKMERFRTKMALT
Sequence of UniProt P28290 (P28290 whole entry, looked up): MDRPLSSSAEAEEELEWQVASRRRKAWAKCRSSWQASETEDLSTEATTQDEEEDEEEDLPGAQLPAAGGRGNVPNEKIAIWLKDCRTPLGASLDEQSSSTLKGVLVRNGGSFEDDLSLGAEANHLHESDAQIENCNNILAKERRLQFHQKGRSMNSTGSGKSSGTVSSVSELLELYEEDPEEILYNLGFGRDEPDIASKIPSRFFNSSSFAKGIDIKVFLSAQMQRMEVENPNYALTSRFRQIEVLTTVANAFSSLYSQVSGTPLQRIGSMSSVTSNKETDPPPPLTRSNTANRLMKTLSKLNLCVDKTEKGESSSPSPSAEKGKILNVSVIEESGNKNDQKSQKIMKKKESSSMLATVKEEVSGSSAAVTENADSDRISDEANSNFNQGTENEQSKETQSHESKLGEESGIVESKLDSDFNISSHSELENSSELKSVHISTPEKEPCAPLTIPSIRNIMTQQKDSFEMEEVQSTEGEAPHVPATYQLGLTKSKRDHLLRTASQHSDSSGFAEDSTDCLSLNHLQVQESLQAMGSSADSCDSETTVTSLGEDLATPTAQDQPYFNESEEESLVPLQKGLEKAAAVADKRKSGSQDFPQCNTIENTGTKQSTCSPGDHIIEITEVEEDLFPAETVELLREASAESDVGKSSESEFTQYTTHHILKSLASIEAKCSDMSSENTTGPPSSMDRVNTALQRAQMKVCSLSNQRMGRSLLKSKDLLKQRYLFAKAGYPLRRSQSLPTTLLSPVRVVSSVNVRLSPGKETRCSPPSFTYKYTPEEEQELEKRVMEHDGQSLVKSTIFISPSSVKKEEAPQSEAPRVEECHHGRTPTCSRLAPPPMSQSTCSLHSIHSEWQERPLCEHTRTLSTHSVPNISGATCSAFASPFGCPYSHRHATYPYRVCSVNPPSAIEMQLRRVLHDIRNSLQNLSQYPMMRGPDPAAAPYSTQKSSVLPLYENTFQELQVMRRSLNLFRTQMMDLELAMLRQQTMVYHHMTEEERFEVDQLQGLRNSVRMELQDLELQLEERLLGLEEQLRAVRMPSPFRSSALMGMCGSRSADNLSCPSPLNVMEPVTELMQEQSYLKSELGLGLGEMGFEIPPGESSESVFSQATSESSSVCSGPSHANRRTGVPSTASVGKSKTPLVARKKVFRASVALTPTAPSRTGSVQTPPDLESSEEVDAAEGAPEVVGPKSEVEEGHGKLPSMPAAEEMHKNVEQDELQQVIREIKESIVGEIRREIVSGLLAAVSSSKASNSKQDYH
Sequence of UniProt P27448 (P27448 whole entry, looked up): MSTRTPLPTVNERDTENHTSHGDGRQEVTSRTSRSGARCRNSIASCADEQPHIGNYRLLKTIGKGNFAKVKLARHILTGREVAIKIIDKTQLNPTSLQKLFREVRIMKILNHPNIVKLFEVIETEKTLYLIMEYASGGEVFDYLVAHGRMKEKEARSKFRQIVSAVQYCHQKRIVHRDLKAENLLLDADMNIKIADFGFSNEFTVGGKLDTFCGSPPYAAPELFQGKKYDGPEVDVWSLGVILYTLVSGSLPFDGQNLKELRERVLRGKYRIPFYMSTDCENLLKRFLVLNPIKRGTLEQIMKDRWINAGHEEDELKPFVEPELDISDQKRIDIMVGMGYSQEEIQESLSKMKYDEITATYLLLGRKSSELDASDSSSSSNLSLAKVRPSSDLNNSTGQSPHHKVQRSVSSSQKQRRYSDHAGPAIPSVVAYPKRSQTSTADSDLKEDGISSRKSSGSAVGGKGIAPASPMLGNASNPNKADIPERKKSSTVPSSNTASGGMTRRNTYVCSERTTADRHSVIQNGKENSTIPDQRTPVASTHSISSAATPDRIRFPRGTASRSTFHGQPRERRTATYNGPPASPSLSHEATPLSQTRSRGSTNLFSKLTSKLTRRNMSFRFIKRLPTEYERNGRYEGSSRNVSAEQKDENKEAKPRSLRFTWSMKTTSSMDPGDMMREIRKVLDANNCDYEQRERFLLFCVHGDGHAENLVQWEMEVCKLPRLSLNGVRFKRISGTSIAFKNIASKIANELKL
Sequence of UniProt O43934 (O43934 whole entry, looked up): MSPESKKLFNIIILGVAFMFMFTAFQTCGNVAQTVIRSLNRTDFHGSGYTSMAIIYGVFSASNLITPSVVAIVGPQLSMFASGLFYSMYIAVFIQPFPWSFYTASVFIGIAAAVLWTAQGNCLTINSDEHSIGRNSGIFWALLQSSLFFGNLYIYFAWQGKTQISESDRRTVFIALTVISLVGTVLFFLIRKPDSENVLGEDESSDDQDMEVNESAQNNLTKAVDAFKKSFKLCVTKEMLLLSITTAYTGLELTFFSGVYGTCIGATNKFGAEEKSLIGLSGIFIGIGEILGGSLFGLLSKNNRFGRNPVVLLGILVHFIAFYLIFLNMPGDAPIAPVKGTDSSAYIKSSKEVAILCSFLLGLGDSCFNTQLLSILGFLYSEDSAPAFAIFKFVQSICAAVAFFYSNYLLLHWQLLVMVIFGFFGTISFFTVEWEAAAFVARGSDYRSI
Sequence of UniProt O00629 (O00629 whole entry, looked up): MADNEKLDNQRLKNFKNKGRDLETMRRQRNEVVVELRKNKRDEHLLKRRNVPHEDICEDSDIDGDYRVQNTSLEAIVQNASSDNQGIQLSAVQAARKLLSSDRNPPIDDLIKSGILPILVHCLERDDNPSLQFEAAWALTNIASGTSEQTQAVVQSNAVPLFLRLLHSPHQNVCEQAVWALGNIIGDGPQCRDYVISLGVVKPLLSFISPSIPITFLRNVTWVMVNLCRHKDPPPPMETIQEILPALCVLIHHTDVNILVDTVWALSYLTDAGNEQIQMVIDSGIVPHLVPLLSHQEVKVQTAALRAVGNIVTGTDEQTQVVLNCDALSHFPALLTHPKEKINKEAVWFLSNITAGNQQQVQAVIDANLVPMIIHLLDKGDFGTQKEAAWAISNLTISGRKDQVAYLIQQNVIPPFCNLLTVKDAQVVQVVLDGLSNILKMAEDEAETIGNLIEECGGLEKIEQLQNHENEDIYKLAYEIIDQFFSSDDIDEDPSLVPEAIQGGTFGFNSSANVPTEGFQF
Sequence of UniProt Q03252 (Q03252 whole entry, looked up): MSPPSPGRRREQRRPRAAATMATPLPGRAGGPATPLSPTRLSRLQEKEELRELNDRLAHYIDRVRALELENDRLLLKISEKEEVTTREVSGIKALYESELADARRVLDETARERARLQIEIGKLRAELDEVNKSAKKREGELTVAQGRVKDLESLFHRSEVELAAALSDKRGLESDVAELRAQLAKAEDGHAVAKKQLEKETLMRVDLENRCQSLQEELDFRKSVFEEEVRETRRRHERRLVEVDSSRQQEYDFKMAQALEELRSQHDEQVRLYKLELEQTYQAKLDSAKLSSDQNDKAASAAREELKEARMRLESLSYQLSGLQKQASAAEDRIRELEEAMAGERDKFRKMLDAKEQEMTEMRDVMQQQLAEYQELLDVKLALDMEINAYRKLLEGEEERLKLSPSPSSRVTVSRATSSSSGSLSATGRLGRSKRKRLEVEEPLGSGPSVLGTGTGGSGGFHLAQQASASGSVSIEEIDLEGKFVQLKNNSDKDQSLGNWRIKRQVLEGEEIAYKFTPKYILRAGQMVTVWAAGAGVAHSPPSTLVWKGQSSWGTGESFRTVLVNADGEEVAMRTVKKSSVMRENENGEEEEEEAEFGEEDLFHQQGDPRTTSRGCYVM
Sequence of UniProt Q9NVC6 (Q9NVC6 whole entry, looked up): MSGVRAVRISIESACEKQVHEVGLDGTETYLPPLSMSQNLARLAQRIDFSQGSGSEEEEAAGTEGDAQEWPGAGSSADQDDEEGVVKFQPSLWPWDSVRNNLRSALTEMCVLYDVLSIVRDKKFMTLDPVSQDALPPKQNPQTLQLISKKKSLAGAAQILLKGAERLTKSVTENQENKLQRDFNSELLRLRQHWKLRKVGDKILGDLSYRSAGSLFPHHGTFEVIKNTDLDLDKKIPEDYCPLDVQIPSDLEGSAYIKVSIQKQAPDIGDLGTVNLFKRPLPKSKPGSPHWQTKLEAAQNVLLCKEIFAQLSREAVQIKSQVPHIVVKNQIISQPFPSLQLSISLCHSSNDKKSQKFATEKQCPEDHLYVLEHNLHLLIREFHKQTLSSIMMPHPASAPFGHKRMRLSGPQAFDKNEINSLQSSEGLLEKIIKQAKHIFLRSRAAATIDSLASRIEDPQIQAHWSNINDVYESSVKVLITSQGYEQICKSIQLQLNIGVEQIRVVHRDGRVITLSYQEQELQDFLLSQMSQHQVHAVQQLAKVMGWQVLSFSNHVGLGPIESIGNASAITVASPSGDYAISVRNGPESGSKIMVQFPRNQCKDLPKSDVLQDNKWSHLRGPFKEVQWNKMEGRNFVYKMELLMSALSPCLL
Sequence of UniProt Q9BRT3 (Q9BRT3 whole entry, looked up): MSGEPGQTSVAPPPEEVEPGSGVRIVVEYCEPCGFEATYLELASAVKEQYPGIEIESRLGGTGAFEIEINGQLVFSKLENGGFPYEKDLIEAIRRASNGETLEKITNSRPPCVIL

Row | Target | log2 fold change
1 | MAP1LC3B2 (UniProt A6NCE7) | -0.001
2 | LRBA (UniProt P50851) | -0.002
3 | MFSD11 (UniProt O43934) | 0.109
4 | MIEN1 (UniProt Q9BRT3) | -0.01
5 | IGFBP2 (UniProt P18065) | 0.092
6 | METAP1D (UniProt Q6UB28) | 0.026
7 | MCUR1 (UniProt Q96AQ8) | 0.018
8 | MGST1 (UniProt P10620) | 0.051
9 | MELK (UniProt Q14680) | 0.025
10 | KCNK5 (UniProt O95279) | 0.171
11 | ITPRID2 (UniProt P28290) | -0.017
12 | MARCHF3 (UniProt Q86UD3) | 0.058
13 | LMNB2 (UniProt Q03252) | -0.082
14 | MAP3K7 (UniProt O43318) | 0.055
15 | MIEF1 (UniProt L0R8F8) | 0.023
16 | IMMT isoform 4 (UniProt Q16891) | -0.011
17 | MAPKAPK3 (UniProt Q16644) | 0.001

Row | Target | log2 fold change
18 | ING5 (UniProt Q8WYH8) | -0.058
19 | MIF (UniProt P14174) | 0.111
20 | INTS7 (UniProt Q9NVH2) | -0.005
21 | MGST3 (UniProt O14880) | 0.054
22 | KCT2 (UniProt Q8NC54) | 0.022
23 | MFF (UniProt Q9GZY8) | -0.029
24 | MAPK8 isoform 3 (UniProt P45983) | -0.038
25 | MED17 (UniProt Q9NVC6) | -0.068
26 | KPNA4 (UniProt O00629) | -0.058
27 | IPO11 isoform 2 (UniProt Q9UI26) | 0.022
28 | IKZF1 (UniProt Q13422) | 0.042
29 | KIFBP (UniProt Q96EK5) | -0.098
30 | KMT2C isoform 3 (UniProt Q8NEZ4) | 0.052
31 | MARK3 (UniProt P27448) | -0.024
32 | KSR1 (UniProt Q8IVT5) | 0.038
33 | MED12 isoform 2 (UniProt Q93074) | 0.177
